This passage reports outcome and AC50 results from PubChem BioAssay (EPA / NIEHS).

“And” between values parts separate entries of the source, which are not always exact repeats. Identical values can stand only once. Results filed as inconclusive are left out. The source holds several records for some structures; these can differ, active in one and inactive in another. The source made the active and inactive calls. Rule for the calls, unless noted: active = hit-call score of the fitted dose curve at least 0.9, where 1 is the maximum; inconclusive = response in the unintended direction; inactive = score below 0.9.

Usually AC50 stands for the concentration giving half of the maximal activity seen.

In assay [1] the test system is Sodium/Iodide Symporter (NIS), SLC5A5 (gene 6528). The assay can be described thus: CPHEA_Stoker_NIS_Inhibition_RAIU: CPHEA's Radioactive Iodide Uptake (RAIU) Assay for Sodium/Iodide Symporter (NIS) Inhibition, Stoker and Laws Labs (AID 2283841). In short, it runs like this: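 Iodide uptake through human NIS is measured in an engineered HEK293T line. Cells take up 125I (329pM final) for 2 hours at room temperature alongside chemicals at 0.001–100uM. Retained radioactivity is counted, and the signal is expressed against DMSO controls.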

Assay [2] in a line: CPHEA_Stoker_NIS_Cytotoxicity: Cytotoxicity Assessment for CPHEA's Radioactive Iodide Uptake (RAIU) Assay for Sodium/Iodide Symporter (NIS) Inhibition, Stoker and Laws Labs (AID 2283897).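 For AC50: active means loss of ATP signal versus DMSO meaning cytotoxicity.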 In short, it runs like this: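 ATP luminescence (Cell Titer Glo) measured viability, with loss of signal normalized to DMSO controls. Cells: hNIS-HEK293T-EPA, seeded 40 hours prior. Dosing: 0.001–100uM, 2 hours, room temperature, uptake buffer pH 7.4.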

The target of assay [3] is Peroxisome proliferator-activated receptor gamma (Homo sapiens) (UniProt P37231). Briefly: ATG_hPPARg_XSP2: Attagene TRANS-FACTORIAL Multi-Species (XSP2) HepG2 Assay for human Peroxisome Proliferator-activated Receptor gamma (PPARg) (AID 2283829).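 Note: actives raise reporter mRNA above DMSO so AC50 reflects PPARg activation.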 In short, it runs like this:
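After transfecting HepG2 with GAL4-UAS reporter constructs, cells are dosed for 24 h; total RNA is reverse-transcribed, PCR-amplified, FAM-labeled, HpaI-digested and resolved by capillary electrophoresis. Activity is measured as mRNA induction relative to DMSO.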

Assay [4] concerns the target mouse Peroxisome Proliferator-activated Receptor gamma (PPARg), Pparg (gene 19016) (UniProt P37238). The assay can be described thus: ATG_mPPARg_XSP2: Attagene TRANS-FACTORIAL Multi-Species (XSP2) HepG2 Assay for mouse Peroxisome Proliferator-activated Receptor gamma (PPARg) (AID 2283830).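 Note: hits are gains in reporter mRNA above DMSO so AC50 marks activation.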 An outline of the steps:
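Multiplexed TRANS reporter readout: after 24 h chemical exposure of transfected HepG2 cells (with 3 nM 6-alpha-fluorotestosterone, 1.5 nM norgestrel present), RNA reverse-transcribed, amplified, 6-FAM-labelled and resolved by capillary electrophoresis; mouse PPARg-Gal4 induction scored against DMSO.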

Assay [5] deals with zebrafish Thyroid Hormone Receptor alpha (TRa), thraa (gene 30670) (UniProt Q98867). The assay can be described thus: ATG_zfTRa_XSP2: Attagene TRANS-FACTORIAL Multi-Species (XSP1) HepG2 Assay for zebrafish Thyroid Hormone Receptor alpha (TRa) (AID 2283832).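 Note: actives raise zebrafish TRa-Gal4 reporter transcript above DMSO baseline.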 In short, it runs like this:
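Readout is reporter mRNA induction, quantified by RT-PCR and capillary electrophoresis with fluorescent labelling, after 24 h compound exposure of transiently transfected HepG2 cells carrying NR-Gal4 chimera reporters. Activity fitted upward relative to DMSO.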

A short description of assay [6]: ATG_M_61_XSP2: Attagene TRANS-FACTORIAL Multi-Species (XSP2) HepG2 Assay for M61 Transcription Factor (Internal Marker) (AID 2283835; active = hit-call score of the fitted dose curve at least 0.9, where 1 is the maximum; inactive = score below 0.9;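 note: active means a rise in signal above the DMSO baseline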). In short, it runs like this:
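Internal background marker, read as RT-PCR/capillary-electrophoresis reporter mRNA 24 h post-dose in transiently transfected HepG2 cells. Androgen receptor stimulated with 3 nM 6-alpha-fluorotestosterone plus 1.5 nM norgestrel; gain of signal versus DMSO analysed.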

Assay [7] deals with zebrafish Thyroid Hormone Receptor beta (TRb), thrb (gene 30607) (UniProt Q9PVE4). The assay can be described thus: ATG_zfTRb_XSP2: Attagene TRANS-FACTORIAL Multi-Species (XSP1) HepG2 Assay for zebrafish Thyroid Hormone Receptor beta (TRb) (AID 2283836). An outline of the steps:
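Reporter transcripts were measured by RT-PCR with fluorescent primer extension and capillary electrophoresis, 24 h after chemical dosing of transiently transfected HepG2 cells. Activity was scored as upward signal versus DMSO baseline.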

In assay [8] the target is human Thyroid hormone Receptor alpha (TRa), THRA (gene 7067) (UniProt P10827). The assay can be described thus: ATG_hTRa_XSP2: Attagene TRANS-FACTORIAL Multi-Species (XSP2) HepG2 Assay for human Thyroid hormone Receptor alpha (TRa) (AID 2283838). In short, it runs like this:
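Gain-of-signal in reporter mRNA, relative to DMSO, after 24 h dosing of transfected HepG2; quantitation by RT-PCR fragment analysis on capillary electrophoresis.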

Assay [9] deals with frog Thyroid hormone Receptor alpha (TRa), thra-a (gene 397942) (UniProt P15204). Briefly: ATG_frTRa_XSP2: Attagene TRANS-FACTORIAL Multi-Species (XSP2) HepG2 Assay for frog Thyroid hormone Receptor alpha (TRa) (AID 2283839). In short, it runs like this:
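Transfect HepG2 with multiple reporter units (GAL4-UAS), dose chemical, incubate 24 h. Isolate RNA, reverse-transcribe, PCR-amplify reporter, label with 6-FAM by primer extension, digest with HpaI, run capillary electrophoresis; induction scored against DMSO.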

The target of assay [10] is human Thyroid hormone Receptor beta (TRb), THRB (gene 7068) (UniProt P10828). The assay can be described thus: ATG_hTRb_XSP2: Attagene TRANS-FACTORIAL Multi-Species (XSP2) HepG2 Assay for human Thyroid hormone Receptor beta (TRb) (AID 2283840).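 Note: actives raise reporter mRNA so potency reflects agonist-like gain of signal.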 An outline of the steps:
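Transient transfection of human HepG2 with multi-species NR-Gal4/GAL4-UAS reporter constructs; 24 h compound treatment; RNA isolation, reverse transcription, PCR and HpaI digest; capillary electrophoresis of labeled fragments; activity fitted upward versus DMSO.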

Assay [11] has as its target PGR (gene 5241) (UniProt P06401). The assay can be described thus: TOX21_PR_BLA_Followup_Agonist_ratio: Tox21 HEK293 Progesterone Receptor (PR) Agonism Beta-lactamase Follow-Up Assay, Ratio (AID 2283933). In short, it runs like this:
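Read-out: ratio of cleaved (ch2) to uncleaved (ch1) beta-lactamase substrate fluorescence, gain-of-signal relative to DMSO baseline. Cells: PR-UAS-bla HEK293T, 2% charcoal-stripped FBS; compound exposure 16 hr, 37C; substrate 2 hr, RT.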

For assay [12] the target is unchanged. The assay can be described thus: TOX21_PR_BLA_Followup_Antagonist_ratio: Tox21 HEK293 Progesterone Receptor (PR) Antagonism Beta-lactamase Follow-Up Assay, Ratio (AID 2283934). In short, it runs like this: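 Read-out: blue/green beta-lactamase FRET ratio (cleaved ch2 over uncleaved ch1), fitted relative to DMSO baseline. Cells: PR-UAS-bla HEK293T, GAL4-UAS reporter, stimulated with 1 nM R5020 final; 16 hr compound exposure, 37C.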

Assay [13] in a line: TOX21_PR_BLA_Followup_Agonist_viability: Viability Assessment in the Tox21 HEK293 Progesterone Receptor (PR) Agonism Beta-lactamase Follow-Up Assay (AID 2283935).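 Note: signal loss means lower viability so actives are cytotoxic.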 An outline of the steps:
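Luminescent ATP quantitation (CellTiter-Glo, 30 min, room temperature) in the same wells as the beta-lactamase read, on PR-UAS-bla HEK293T cells exposed to compound for 16 hr at 37C in 2% charcoal-stripped serum.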

The nature of assay [14]: TOX21_PR_BLA_Followup_Antagonist_viability: Viability Assessment in the Tox21 HEK293 Progesterone Receptor (PR) Antagonism Beta-lactamase Follow-Up Assay (AID 2283936).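 Note: cells exposed to compound with R5020 agonist for 16 h; hits lower the luminescence signal meaning cytotoxicity.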 In short, it runs like this: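 PR-UAS-bla HEK293T cells in medium with 2% charcoal-stripped FBS were treated with compounds plus R5020 for 16 hr at 37C. After the beta-lactamase read, CellTiter-Glo was added to the same wells and luminescence read after 30 min at room temperature.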

Assay [15] deals with PGR (gene 5241) (UniProt P06401). Briefly: TOX21_PR_LUC_Followup_Agonist: Tox21 HEK293 Progesterone Receptor (PR) Agonism Luciferase Follow-Up Assay (AID 2283937; active = hit-call score of the fitted dose curve at least 0.9, where 1 is the maximum; inactive = score below 0.9). An outline of the steps: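 Luminescence read-out (ONE-Glo, 30 min at room temperature) of PR-driven luciferase in HEK293-PR-A-luc cells after 16 h compound exposure at 37C; gain of signal fitted relative to DMSO baseline.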
Sequence of PGR (gene 5241) (P06401 whole entry, looked up): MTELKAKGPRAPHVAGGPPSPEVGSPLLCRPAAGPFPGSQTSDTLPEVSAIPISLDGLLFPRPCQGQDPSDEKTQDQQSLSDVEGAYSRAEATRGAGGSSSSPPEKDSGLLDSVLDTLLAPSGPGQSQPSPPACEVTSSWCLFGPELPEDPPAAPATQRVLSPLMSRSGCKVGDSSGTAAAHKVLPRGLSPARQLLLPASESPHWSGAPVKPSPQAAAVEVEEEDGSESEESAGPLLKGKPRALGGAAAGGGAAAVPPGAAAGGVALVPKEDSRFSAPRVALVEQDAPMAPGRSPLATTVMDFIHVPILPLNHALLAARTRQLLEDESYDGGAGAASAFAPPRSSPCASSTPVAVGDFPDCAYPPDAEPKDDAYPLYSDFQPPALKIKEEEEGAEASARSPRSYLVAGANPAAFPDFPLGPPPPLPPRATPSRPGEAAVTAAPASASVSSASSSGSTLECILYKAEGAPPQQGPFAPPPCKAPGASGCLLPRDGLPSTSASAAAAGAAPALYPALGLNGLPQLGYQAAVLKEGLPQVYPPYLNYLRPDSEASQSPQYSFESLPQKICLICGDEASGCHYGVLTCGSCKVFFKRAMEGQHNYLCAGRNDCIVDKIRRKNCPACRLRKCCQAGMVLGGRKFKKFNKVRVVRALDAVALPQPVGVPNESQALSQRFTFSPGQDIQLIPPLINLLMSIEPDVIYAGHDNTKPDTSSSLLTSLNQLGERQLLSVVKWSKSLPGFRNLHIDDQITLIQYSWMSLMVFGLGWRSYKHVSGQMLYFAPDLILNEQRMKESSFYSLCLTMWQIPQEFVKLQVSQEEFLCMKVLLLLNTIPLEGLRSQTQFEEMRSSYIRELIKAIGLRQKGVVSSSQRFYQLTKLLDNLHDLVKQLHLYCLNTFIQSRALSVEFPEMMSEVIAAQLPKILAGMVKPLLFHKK

The target is the same in assay [16]. Briefly: TOX21_PR_LUC_Followup_Antagonist: Tox21 HEK293 Progesterone Receptor (PR) Antagonism Luciferase Follow-Up Assay (AID 2283938).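 Note: curve fitted upward as signal gain over DMSO baseline despite antagonist label.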 An outline of the steps:
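Cells are grown 5 days in charcoal-stripped-FBS assay medium, plated, left 5 h, then dosed with compound and incubated 16 h. ONE-Glo reagent is added and luminescence read after 30 min.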

Assay [17] deals with Nuclear receptor subfamily 1 group I member 2 (Mus musculus) (UniProt O54915). Briefly: ATG_mPXR_XSP2: Attagene TRANS-FACTORIAL Multi-Species (XSP1) HepG2 Assay for mouse Pregnane X Receptor (PXR) (AID 2283831). In short, it runs like this: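 Reporter transcripts were quantified by RT-PCR, FAM primer extension, HpaI digestion and capillary electrophoresis after 24 h of chemical exposure in transiently transfected HepG2 cells carrying chimeric receptor-GAL4 constructs; DMSO served as baseline.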
Sequence of Nuclear receptor subfamily 1 group I member 2 (Mus musculus) (O54915 whole entry, looked up, the tested form may be a part): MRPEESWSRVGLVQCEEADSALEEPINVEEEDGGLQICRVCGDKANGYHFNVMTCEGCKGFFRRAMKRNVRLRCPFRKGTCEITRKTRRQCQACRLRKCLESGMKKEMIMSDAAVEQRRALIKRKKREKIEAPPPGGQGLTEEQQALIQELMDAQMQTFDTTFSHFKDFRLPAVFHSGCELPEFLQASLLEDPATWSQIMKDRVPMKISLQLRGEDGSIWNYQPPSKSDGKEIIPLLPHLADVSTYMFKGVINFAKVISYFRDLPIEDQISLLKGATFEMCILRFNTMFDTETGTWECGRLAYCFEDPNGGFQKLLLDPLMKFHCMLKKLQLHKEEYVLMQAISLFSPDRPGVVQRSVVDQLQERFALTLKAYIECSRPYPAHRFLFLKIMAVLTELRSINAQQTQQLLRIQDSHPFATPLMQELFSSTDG

In assay [18] the test system is zebrafish Peroxisome Proliferator-activated Receptor gamma (PPARg), gene 557037. Briefly: ATG_zfPPARg_XSP2: Attagene TRANS-FACTORIAL Multi-Species (XSP2) HepG2 Assay for zebrafish Peroxisome Proliferator-activated Receptor gamma (PPARg) (AID 2283833).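 Note: actives increase reporter signal over DMSO so AC50 reflects activation.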 An outline of the steps: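 Multi-species TRANS format in HepG2, 24 h dosing; medium also contained 3 nM 6-alpha-fluorotestosterone and 1.5 nM norgestrel to stimulate androgen receptor. Zebrafish PPARg-GAL4 induced reporter mRNA was measured by RT-PCR/capillary electrophoresis.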

For assay [19], the system named is turtle Thyroid Hormone Receptor, alpha (TRa), gene 101949057. The assay can be described thus: ATG_trTRa_XSP2: Attagene TRANS-FACTORIAL Multi-Species (XSP1) HepG2 Assay for turtle Thyroid Hormone Receptor, alpha (TRa) (AID 2283834).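 Note: hits raise reporter mRNA over the DMSO baseline so AC50 marks activators.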 An outline of the steps: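 Transfection of HepG2 with multiple reporter transcription units, then chemical dosing for 24 h. Total RNA was reverse-transcribed, reporter sequences PCR-amplified and FAM-labelled, then sized by capillary electrophoresis. DMSO served as baseline.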

Assay [20] can be described thus: ATG_XTT_Cytotoxicity_XSP2: Cytotoxicity Assessment in the Attagene TRANS-FACTORIAL Multi-Species (XSP2) HepG2 Assay (AID 2283837). An outline of the steps: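 XTT-based cell number read-out in human HepG2 liver cells carrying transfected reporter units, measured 24 h after chemical dosing. Activity is signal loss versus DMSO baseline.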

Sequence of mouse Peroxisome Proliferator-activated Receptor gamma (PPARg), Pparg (gene 19016) (P37238 whole entry, looked up, the tested form may be a part): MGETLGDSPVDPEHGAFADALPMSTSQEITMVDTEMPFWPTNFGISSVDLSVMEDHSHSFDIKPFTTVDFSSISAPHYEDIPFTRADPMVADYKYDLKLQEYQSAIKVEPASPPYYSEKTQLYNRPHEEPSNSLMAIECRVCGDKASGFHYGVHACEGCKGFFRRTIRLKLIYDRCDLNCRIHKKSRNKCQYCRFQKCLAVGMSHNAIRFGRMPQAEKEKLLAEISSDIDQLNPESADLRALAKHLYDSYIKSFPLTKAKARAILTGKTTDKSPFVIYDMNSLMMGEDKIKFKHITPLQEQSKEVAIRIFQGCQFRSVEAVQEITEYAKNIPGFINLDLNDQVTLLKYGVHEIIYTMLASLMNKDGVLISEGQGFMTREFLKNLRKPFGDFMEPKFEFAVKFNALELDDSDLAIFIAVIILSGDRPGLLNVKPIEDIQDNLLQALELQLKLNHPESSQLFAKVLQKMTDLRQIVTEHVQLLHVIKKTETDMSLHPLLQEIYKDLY
Sequence of Peroxisome proliferator-activated receptor gamma (Homo sapiens) (P37231 whole entry, looked up, the tested form may be a part): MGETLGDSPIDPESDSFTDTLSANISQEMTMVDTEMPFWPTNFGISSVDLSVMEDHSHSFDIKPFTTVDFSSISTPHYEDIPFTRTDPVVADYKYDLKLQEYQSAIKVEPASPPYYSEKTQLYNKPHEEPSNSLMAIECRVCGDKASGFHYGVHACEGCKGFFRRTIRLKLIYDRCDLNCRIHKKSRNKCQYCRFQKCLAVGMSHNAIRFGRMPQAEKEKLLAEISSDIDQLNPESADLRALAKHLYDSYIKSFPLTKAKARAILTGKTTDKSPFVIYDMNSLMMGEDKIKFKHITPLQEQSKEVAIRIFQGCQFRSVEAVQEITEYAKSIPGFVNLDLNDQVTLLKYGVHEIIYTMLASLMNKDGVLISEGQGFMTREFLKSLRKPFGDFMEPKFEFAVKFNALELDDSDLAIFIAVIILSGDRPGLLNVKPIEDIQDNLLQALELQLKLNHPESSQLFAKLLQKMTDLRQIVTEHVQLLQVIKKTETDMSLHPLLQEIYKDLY
Sequence of frog Thyroid hormone Receptor alpha (TRa), thra-a (gene 397942) (P15204 whole entry, looked up, the tested form may be a part): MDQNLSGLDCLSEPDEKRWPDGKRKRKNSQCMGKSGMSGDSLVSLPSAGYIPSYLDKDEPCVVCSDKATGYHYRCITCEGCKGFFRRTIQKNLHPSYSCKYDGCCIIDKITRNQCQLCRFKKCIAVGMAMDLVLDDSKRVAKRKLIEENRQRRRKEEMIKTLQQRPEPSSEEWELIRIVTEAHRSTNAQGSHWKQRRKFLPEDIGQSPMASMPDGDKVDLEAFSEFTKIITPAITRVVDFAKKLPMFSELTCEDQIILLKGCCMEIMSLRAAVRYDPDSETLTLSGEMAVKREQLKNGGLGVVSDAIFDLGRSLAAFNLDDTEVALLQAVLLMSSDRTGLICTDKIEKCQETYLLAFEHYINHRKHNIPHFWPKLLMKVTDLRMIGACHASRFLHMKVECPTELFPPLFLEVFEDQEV
Sequence of human Thyroid hormone Receptor alpha (TRa), THRA (gene 7067) (P10827 whole entry, looked up, the tested form may be a part): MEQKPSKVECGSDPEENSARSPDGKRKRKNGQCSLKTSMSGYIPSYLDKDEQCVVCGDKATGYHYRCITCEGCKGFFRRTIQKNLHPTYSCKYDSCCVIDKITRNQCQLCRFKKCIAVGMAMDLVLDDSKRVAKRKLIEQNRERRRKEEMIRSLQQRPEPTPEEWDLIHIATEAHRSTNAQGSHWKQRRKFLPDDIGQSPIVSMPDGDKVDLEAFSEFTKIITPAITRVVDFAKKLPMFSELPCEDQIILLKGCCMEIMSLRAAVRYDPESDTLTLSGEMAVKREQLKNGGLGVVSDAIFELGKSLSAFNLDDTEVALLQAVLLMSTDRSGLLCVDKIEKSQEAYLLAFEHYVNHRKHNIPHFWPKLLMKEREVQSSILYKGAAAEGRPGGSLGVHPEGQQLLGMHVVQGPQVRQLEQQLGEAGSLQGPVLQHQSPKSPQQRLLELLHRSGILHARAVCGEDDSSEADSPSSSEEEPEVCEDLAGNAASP
Sequence of zebrafish Thyroid Hormone Receptor alpha (TRa), thraa (gene 30670) (Q98867 whole entry, looked up, the tested form may be a part): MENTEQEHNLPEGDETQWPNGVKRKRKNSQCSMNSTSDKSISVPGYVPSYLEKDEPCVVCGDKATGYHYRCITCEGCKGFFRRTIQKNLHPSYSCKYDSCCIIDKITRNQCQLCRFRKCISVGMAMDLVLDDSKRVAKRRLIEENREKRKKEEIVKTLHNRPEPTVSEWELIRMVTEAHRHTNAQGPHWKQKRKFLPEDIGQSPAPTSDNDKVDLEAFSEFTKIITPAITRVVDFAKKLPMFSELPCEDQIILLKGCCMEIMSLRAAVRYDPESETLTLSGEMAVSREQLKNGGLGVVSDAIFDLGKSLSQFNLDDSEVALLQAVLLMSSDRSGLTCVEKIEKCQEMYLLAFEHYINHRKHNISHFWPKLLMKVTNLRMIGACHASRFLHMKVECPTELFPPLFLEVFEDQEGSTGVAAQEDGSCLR
Sequence of zebrafish Thyroid Hormone Receptor beta (TRb), thrb (gene 30607) (Q9PVE4 whole entry, looked up): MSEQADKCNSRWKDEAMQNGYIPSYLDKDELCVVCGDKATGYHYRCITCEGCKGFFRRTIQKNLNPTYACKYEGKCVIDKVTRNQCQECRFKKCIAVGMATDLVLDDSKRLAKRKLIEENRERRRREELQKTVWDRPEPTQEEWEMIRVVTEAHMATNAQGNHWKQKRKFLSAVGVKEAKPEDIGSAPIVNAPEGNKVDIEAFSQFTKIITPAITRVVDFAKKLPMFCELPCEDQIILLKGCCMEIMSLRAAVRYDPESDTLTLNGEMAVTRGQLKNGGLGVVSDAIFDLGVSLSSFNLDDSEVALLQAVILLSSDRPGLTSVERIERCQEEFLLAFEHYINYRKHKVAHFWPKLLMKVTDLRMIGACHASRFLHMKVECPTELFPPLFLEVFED
Sequence of human Thyroid hormone Receptor beta (TRb), THRB (gene 7068) (P10828 whole entry, looked up, the tested form may be a part): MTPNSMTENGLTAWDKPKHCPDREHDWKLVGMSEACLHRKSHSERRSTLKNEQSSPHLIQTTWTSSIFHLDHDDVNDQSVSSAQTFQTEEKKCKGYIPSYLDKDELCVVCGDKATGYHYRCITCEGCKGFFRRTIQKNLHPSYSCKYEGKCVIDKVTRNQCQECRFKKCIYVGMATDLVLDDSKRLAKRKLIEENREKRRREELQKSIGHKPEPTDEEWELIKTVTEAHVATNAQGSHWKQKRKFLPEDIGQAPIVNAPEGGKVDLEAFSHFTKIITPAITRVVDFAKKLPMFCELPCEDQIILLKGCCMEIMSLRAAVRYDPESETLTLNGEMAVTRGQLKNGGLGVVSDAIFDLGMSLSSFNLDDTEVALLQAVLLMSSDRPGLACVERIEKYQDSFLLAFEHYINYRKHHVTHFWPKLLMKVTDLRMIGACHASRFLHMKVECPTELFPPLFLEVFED

In the case of `CC(C)(C)c1ccc(OC(=O)c2ccccc2O)cc1`, the result in assay [1] and in [2] was inactive.

`O=C(c1ccc(O)cc1)c1ccc(O)cc1O`: the compound was classed as inactive in assay [3], in assay [4], in assay [5], in [6], in assay [7] and in assay [8]. Further, the compound was called inactive in assay [9] and in assay [10].

For the compound `CCN(CCC#N)c1ccc(N=Nc2c(Cl)cc([N+](=O)[O-])cc2Cl)cc1`, the result in assay [1] and in assay [2] was inactive.

Turning to `CC(C)(c1cc(Br)c(OCCO)c(Br)c1)c1cc(Br)c(OCCO)c(Br)c1`, the result with PGR (gene 5241) [11] and with PGR (gene 5241) [15] was inactive. In addition, the AC50 was 13.4 µM (active) with PGR (gene 5241) [12], 32.2 µM (active) in assay [13], 54 µM (active) in assay [14] and 12.8 µM (active) with PGR (gene 5241) [16].

In the case of `CCCCCCCC[N+](C)(CCCCCCCC)CCCCCCCC`, the AC50 in assay [1] is 10.4 µM (active); in [2], 50 µM (active).

Regarding `CCOC(=O)Cc1cccc2ccccc12`, the outcome in assay [1] and in assay [2] was inactive.

As for `COC(=O)c1c(C)cc(O)c(C)c1O`, the concentration at half-maximal activity (AC50) in assay [3] is 100 µM (active) and 66.6 µM (active); in [4], 64.5 µM (active); in [17], 10.7 µM (active) and 27.3 µM (active). In addition, the result in assay [4], in [5], in [18], in assay [19], in assay [6] and in assay [7] was inactive. Further, the call in [20], in assay [8], in assay [9] and in assay [10] was inactive.

On to `c1ccc2c(c1)ccc1cc3c(ccc4ccccc43)cc12`, for which the result in assay [1] and in [2] was inactive.

As to `CCOC(=O)c1ccccc1C(=C1C=C(Br)C(=O)C(Br)=C1)c1cc(Br)c(O)c(Br)c1`, the AC50 with PGR (gene 5241) [12] is 24.5 µM (active); in the assay with PGR (gene 5241) [16] it was 28.9 µM (active). Further, the compound was classed as inactive in [13] and in assay [14].

With `C[C@]12CCC(=O)C=C1CC[C@@H]1[C@@H]2C(=O)C[C@@]2(C)[C@H]1CC[C@]2(O)C(=O)CO`, the outcome (in the assay with PGR (gene 5241) [12]; in assay [13]; in assay [14]; with PGR (gene 5241) [16]) was inactive.
